# Experimental data: PubChem BioAssay
# Activity calls are given as the source filed them.
# How the values were obtained:
# [1] = tested on: PRMT1 (protein arginine N-methyltransferase 1); assay: small molecules binding arginine methyltransferase PRMT1 – biochemical, small-molecule microarray, 635 nm fluorescence, primary screen (AID 1088); settings: higher = more signal;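 also: binding of Prmt1 protein to compounds spotted on small-molecule microarray slides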
# [2] = growth effects on S. cerevisiae YJM789 – YJM789 clinical isolate, OD600, 24 h, basal, primary screen (AID 1089); settings: higher = more signal, called active from +8 up or from −8 down;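 also: growth of clinical yeast isolate S. cerevisiae YJM 789 seeded 1000 cells per well; test concentration not given here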
# [3] = S. pombe growth modifiers, basal conditions – strain 972, OD600, 24 h, no modulator, primary screen (AID 1090);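 also: basal condition with compound alone and no growth modifier present; test concentration not given here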; settings: S. pombe 972 growth, higher = more signal, called active from +8 up or from −8 down
# [4] = budding yeast growth modifiers under rapamycin – strain BY4716, OD600, 96 h, primary screen (AID 1091); also: test concentration not given here; settings: S. cerevisiae BY4716 + rapamycin, higher = more signal, called active from +8 up or from −8 down
# [5] = target: Torsin-1A-interacting protein 2 (Homo sapiens) (UniProt Q8NFQ8); assay: small molecules binding lysate-expressed LULL1 – cell lysate, human LULL1 lysate, 635/667 nm fluorescence, primary screen (AID 1092); settings: small-molecule microarray, hLULL1 lysate binding, 635 nm fluorescence; higher = more signal;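 also: probe is lysate of COS7 cells overexpressing human LULL1; score merges per-feature 667 nm fluorescence with signal-to-noise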
# Torsin-1A-interacting protein 2 (Homo sapiens), sequence (Q8NFQ8 whole entry, looked up): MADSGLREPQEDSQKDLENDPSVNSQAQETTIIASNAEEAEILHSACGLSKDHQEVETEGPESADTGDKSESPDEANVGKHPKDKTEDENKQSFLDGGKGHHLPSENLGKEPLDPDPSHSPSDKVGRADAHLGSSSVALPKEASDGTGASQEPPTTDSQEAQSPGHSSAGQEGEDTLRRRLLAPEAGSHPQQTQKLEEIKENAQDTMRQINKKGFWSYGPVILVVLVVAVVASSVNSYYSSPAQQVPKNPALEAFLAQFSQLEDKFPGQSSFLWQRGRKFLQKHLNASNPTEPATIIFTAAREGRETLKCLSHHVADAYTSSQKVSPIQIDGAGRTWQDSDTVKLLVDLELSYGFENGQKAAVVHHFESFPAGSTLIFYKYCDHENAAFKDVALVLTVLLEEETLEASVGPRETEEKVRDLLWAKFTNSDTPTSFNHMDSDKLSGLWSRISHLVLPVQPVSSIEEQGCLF
# [6] = optical density change of DRC41 E. coli – strain DRC41, OD650, 24 h, E. coli filamentation project, primary screen (AID 1093);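 also: MC1000 strain lacking acrAB efflux and sulA so SOS filamentation is blocked; test concentration not given here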; settings: E. coli DRC41 growth, higher = more signal, called active from +8 up or from −8 down
# [7] = probe aLefty2 binding to arrayed compounds – biochemical, biotinylated probe, 635/667 nm fluorescence, primary screen (AID 1094); settings: small-molecule microarray, higher = more signal;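 also: score merges spot fluorescence near 667 nm with spot signal-to-noise ratio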
# [8] = tested on: Noggin (protein binding on small-molecule microarray); assay: small molecules binding Noggin protein – biochemical, 635/667 nm fluorescence, primary screen (AID 1095); settings: 635 nm fluorescence, higher = more signal;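 also: score merges 667 nm feature fluorescence with signal to noise over triplicate slides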
# [9] = target: Neurogenic locus notch homolog protein 3 (Homo sapiens) (UniProt Q9UM47); assay: small molecules binding NOTCH3 protein – biochemical, 635/667 nm fluorescence, primary screen (AID 1096); settings: small-molecule microarray, 635 nm fluorescence, higher = more signal
# Neurogenic locus notch homolog protein 3 (Homo sapiens), sequence (Q9UM47 whole entry, looked up): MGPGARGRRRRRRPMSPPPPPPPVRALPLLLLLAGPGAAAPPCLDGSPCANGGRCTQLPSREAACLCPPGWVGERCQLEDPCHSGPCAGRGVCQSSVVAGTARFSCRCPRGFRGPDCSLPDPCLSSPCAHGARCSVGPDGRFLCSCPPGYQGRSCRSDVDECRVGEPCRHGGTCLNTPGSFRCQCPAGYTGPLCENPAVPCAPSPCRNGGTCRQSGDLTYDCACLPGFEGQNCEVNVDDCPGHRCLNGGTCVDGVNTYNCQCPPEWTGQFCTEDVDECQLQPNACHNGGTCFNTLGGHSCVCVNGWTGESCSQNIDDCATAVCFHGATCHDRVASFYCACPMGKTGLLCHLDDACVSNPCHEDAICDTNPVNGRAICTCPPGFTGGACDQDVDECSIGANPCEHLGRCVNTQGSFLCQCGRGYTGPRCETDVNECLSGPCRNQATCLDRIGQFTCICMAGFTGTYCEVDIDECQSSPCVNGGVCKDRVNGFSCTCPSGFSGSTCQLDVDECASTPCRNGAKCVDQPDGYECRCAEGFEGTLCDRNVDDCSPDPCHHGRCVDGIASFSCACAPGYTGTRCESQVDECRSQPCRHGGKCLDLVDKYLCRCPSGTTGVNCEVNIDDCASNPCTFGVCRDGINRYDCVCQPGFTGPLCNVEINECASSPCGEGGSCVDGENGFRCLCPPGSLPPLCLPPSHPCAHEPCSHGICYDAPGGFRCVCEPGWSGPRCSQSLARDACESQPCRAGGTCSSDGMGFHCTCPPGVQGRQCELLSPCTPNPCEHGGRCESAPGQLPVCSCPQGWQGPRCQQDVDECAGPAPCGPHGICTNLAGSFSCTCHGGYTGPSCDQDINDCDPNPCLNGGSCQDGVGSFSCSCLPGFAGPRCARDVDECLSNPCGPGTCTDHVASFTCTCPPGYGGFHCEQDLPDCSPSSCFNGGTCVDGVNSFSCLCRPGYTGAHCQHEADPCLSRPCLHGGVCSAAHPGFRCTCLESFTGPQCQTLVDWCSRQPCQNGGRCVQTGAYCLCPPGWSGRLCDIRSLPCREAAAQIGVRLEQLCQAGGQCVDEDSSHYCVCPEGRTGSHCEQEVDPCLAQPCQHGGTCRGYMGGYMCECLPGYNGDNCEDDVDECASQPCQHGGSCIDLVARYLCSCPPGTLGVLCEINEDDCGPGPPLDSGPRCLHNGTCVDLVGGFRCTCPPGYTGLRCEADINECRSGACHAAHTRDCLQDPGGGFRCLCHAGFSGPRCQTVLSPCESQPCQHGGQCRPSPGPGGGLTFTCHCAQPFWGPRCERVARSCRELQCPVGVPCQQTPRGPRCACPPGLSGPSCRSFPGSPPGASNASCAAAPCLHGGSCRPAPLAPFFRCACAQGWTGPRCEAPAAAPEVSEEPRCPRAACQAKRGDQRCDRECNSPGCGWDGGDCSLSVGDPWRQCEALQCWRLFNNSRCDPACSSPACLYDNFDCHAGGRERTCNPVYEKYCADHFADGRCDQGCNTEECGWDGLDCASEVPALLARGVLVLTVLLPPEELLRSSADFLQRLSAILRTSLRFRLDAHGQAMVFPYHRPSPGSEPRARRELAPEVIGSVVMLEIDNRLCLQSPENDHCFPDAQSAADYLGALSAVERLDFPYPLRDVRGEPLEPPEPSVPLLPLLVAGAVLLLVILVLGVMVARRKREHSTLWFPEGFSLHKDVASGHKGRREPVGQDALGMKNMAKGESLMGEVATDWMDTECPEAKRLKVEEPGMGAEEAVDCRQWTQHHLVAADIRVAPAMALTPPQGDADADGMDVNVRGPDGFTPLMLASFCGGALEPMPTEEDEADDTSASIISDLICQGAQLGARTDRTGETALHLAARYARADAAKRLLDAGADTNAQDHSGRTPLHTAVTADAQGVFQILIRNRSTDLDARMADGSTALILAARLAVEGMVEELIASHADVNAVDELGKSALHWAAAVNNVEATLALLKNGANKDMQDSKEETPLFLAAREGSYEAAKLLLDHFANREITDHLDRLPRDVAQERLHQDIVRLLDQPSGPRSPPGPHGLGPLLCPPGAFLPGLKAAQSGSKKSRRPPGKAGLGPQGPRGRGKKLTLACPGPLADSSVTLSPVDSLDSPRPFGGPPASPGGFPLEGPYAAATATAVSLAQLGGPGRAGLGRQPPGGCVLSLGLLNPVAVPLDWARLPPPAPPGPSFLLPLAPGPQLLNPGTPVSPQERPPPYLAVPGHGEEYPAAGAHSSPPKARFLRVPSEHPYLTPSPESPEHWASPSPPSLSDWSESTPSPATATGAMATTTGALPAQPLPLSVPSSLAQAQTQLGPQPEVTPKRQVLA
# [10] = probe aEGFR binding to arrayed compounds – biochemical, biotinylated probe, 635/667 nm fluorescence, primary screen (AID 1097); settings: small-molecule microarray, higher = more signal;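 also: probe is a biotinylated anti-EGFR antibody binding compounds printed on slides; score combines fluorescence near 667 nm and signal to noise of each spot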
SMILES,composite z-score [1],z-score [2],z-score [3],z-score [4],composite z-score [5],z-score [6],composite z-score [7],composite z-score [8],composite z-score [9],composite z-score [10]
COc1cc(O)c(C(=O)C=Cc2ccc3c(c2)OCO3)c(OC)c1,-0.825,1.11 (inactive),0.561 (inactive),2.26 (inactive),-0.862,0.75 (inactive),-0.127,0.257,0.124,-0.113
COC(=O)CC=C[C@@H](C)[C@@H](C=NOC[C@@H](O)[C@H]1O[C@@H]2OC(C)(C)O[C@@H]2[C@H]1O)NS(=O)(=O)c1ccc(C)cc1,0.601,-0.684 (inactive),-0.137 (inactive),-0.408 (inactive),0.308,0.445 (inactive),0.0528,0.974,0.638,-0.0553
CC[C@@H](c1ccccc1)n1c(=O)n2n(c1=O)[C@H]1[C@H](O)[C@@H]3O[C@@H]3C(=NOC[C@@H](O)COCc3ccco3)[C@H]1CC2,-0.862,-0.697 (inactive),-0.552 (inactive),-0.624 (inactive),-1.1,0.568 (inactive),-0.215,0.0447,-0.979,-0.185
CO[C@H]1COC(=O)[C@H](C)NC(=O)CC=C[C@@H](C)[C@H](OC)COC(=O)[C@@H](OCc2ccccc2)C=C[C@@H]1C,0.269,-0.365 (inactive),-0.123 (inactive),-0.118 (inactive),-0.986,0.786 (inactive),-0.166,0.941,-0.458,-0.15
CCOC(=O)[C@H](Cc1ccccc1)NC(=O)CCC1CC(OC(=O)NCc2cccc3ccccc23)CC2(CCCC(COC(=O)NCC(c3ccccc3)c3ccccc3)O2)O1 (stereo not given in full),1.5,-0.803 (inactive),-0.463 (inactive),-1.07 (inactive),1.17,-1.09 (inactive),-0.147,0.504,0.851,0.0117
Cn1c(=O)n2n(c1=O)[C@H]1[C@H](O)[C@@H]3O[C@@H]3C(=O)[C@H]1CC2,-0.261,0.954 (inactive),0.595 (inactive),0.672 (inactive),0.485,0.442 (inactive),-0.13,0.457,0.557,-0.0508
CCc1cc2c(nc1CC)CCN(CCC(C)=NO[C@@H](C)c1cn([C@H](CO)Cc3ccccc3)nn1)C2,-0.329,0.687 (inactive),0.22 (inactive),-0.215 (inactive),0.559,-0.189 (inactive),0.0336,0.42,0.438,-0.0679
C[C@@H](ON=C1[C@H]2CCn3c(=O)n(-c4ccccc4)c(=O)n3[C@H]2[C@H](O)[C@@H]2O[C@H]12)c1cn([C@@H]2COC[C@H]2O)nn1,0.556,-0.638 (inactive),0.636 (inactive),0.0921 (inactive),-0.219,0.389 (inactive),-0.152,0.57,0.72,-0.0788
Cc1cc2c(nc1C)CCCN2CC(O)CN1CCCc2nc(C)c(C)cc21,0.692,0.623 (inactive),0.73 (inactive),-0.238 (inactive),1.89,-0.605 (inactive),0.256,0.256,0.625,-0.002
CCOC(=O)[C@H](CC(C)C)NC(=O)CCC1CC(OC(=O)NCc2cccc3ccccc23)CC2(CCCC(COC(=O)NCc3ccncc3)O2)O1 (stereo not given in full),1.56,0.649 (inactive),0.462 (inactive),0.678 (inactive),1.58,0.409 (inactive),-0.166,0.433,0.789,0.157
COC(=O)C=CCCc1coc(C=CCNC(=O)OC)n1,1.45,0.339 (inactive),0.255 (inactive),0.196 (inactive),0.254,-1.42 (inactive),0.17,1.37,1.08,0.161
CC(C)CON=C1[C@H]2CCn3c(=O)n(Cc4cc5c(cc4Cl)OCO5)c(=O)n3[C@H]2[C@H](O)[C@@H]2O[C@H]12,-0.149,0.534 (inactive),-0.129 (inactive),0.296 (inactive),0.299,0.0007 (inactive),-0.0936,0.607,0.573,-0.0139
Cc1ccc(S(=O)(=O)N[C@H]2COC(=O)CC=C[C@@H](C)COC(=O)CC=C[C@@H]2C)cc1,0.683,0.611 (inactive),0.174 (inactive),0.247 (inactive),-0.953,0.682 (inactive),0.296,1.8,-0.207,-0.281
CO[C@H](C1CCCCC1)[C@H](C)C=CCC(=O)OCCCc1ccccc1,-0.53,1.37 (inactive),0.5 (inactive),1.49 (inactive),-0.242,-0.0775 (inactive),-0.192,-0.0107,-0.226,-0.134
COc1cccc([C@H]2Oc3ccc(OC)cc3C(=NOC[C@@H](C)[C@H](OCc3ccccc3)C(C)C)[C@@H]2O)c1,0.169,0.0741 (inactive),0.399 (inactive),0.588 (inactive),0.77,-0.0364 (inactive),-0.341,0.0758,0.0869,0.0229
COC(=O)CC=C[C@@H](C)[C@@H](C=NOC(C)CN1CCCc2nc(C)c(C)cc21)OC (stereo not given in full),0.356,0.293 (inactive),0.245 (inactive),0.0448 (inactive),0.283,-0.64 (inactive),-0.165,0.541,0.625,0.0009
CO[C@@H]1COC(=O)[C@@H]2CCCN2C(=O)[C@@H](C)COC(=O)CC=C[C@H]1C,1.41,-0.414 (inactive),0.0992 (inactive),-1.14 (inactive),0.882,-0.152 (inactive),-0.0438,1.18,0.943,-0.0788
